Test systems include SK-MEL-2 melanoma; EKVX NSCLC; SN12C renal; UO-31 renal; TK-10 renal; ACHN renal; CAKI-1 renal; A498 renal; CCRF-CEM leukemia; MOLT-4 leukemia.
Holding throughout (test): NCI-60 one-dose screen, 48 h (100 = growth as untreated, 0 = no growth, -100 = all killed)
Conditions in all cases: 10 µM unless noted

The structures appear in SMILES notation. About 83,000 compounds went through this panel and 20% of them were active in at least one assay; those are over-represented in the sample as a whole.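 Testing used 96-well plates and a 48-hour single-concentration exposure. Example: -40 means 40% of the starting cells died.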 Unmarked numbers belong to inactive results. Activity calls are given as the source filed them. The calls were made as follows: active = growth percent below 10; inactive = the rest.

In the case of `Cc1ccc2c(c1)c1nc3cc(C)c(C)cc3nc1n2CCN(C)C`, the growth is 35.8% in the assay with SK-MEL-2 melanoma; 19.7% in the assay on EKVX NSCLC; 13.5% in the assay with SN12C renal; -10.4% (active) in the assay on UO-31 renal; 27.7% in the assay on TK-10 renal; -0.699% (active) in the assay on ACHN renal. Also, the growth is 2.44% (active) with CAKI-1 renal, 35.7% with A498 renal, 26.4% in the assay on CCRF-CEM leukemia and 8.57% (active) in the assay with MOLT-4 leukemia.

In the case of `COC(=O)C(Cc1ccccc1)n1cc(COc2nc(Cl)nc(Nc3ccc(Cl)cc3)n2)nn1` (stereo not given), the growth in the assay on SK-MEL-2 melanoma is 97.2%; with EKVX NSCLC, 95.4%; in the assay with SN12C renal it was 96.5%; in the assay with UO-31 renal, 72.6%; in the assay with TK-10 renal, 104%; in the assay with ACHN renal, 102%. Besides, the growth in the assay with CAKI-1 renal is 92.1%; in the assay with A498 renal, 61.6%; with CCRF-CEM leukemia it was 96.5%; in the assay on MOLT-4 leukemia, 91.3%.

In the case of `Cc1csc(Nc2nc(-c3ccc(Cl)cc3)nc(C(Cl)(Cl)Cl)n2)n1`, the growth is 112% in the assay on SK-MEL-2 melanoma; 76.6% in the assay with EKVX NSCLC; 94.1% with SN12C renal; 84.8% in the assay with UO-31 renal; 100% with TK-10 renal; 49.5% in the assay on ACHN renal. The growth was 78.1% in the assay on CAKI-1 renal, 85.2% with A498 renal, 90% with CCRF-CEM leukemia and 84.4% in the assay on MOLT-4 leukemia.

Consider `CC1c2ccccc2N(S(=O)(=O)c2ccccc2)C1C` (stereo not given), for which the growth in the assay on SK-MEL-2 melanoma is 76.5%; in the assay on EKVX NSCLC it was 92.5%; in the assay on SN12C renal it was 105%; with UO-31 renal it was 75.7%; in the assay on TK-10 renal, 100%; in the assay on ACHN renal it was 93.6%. Moreover, the growth was 74.5% in the assay on CAKI-1 renal, 104% in the assay with A498 renal, 78.2% with CCRF-CEM leukemia and 75.1% in the assay on MOLT-4 leukemia.

As to `CC1(C)CC[C@]2(C(=O)NCCNCCN)CC[C@]3(C)C(=CC[C@@H]4[C@@]5(C)CCC(=O)C(C)(C)[C@@H]5CC[C@]43C)[C@@H]2C1`, the growth is 82.4% with SK-MEL-2 melanoma; 94.8% in the assay with EKVX NSCLC; 14.2% with SN12C renal; 87.8% in the assay on UO-31 renal; 127% in the assay on TK-10 renal; 12.2% in the assay with ACHN renal. The growth is 27.1% in the assay with CAKI-1 renal, 81.5% in the assay on A498 renal, -17.8% (active) in the assay with CCRF-CEM leukemia and 3.49% (active) with MOLT-4 leukemia.

Regarding `C=C(C)[C@@H]1CC[C@]2(C)[C@H](CC=C3[C@@H]4CC(C)(C)CC[C@]4(C=O)CC[C@]32C)[C@@]1(C)CCCN`, the growth in the assay on SK-MEL-2 melanoma was 109%; in the assay with EKVX NSCLC, 94.5%; in the assay on SN12C renal, 66.7%; in the assay with UO-31 renal it was 44.6%; with TK-10 renal it was 81.4%; in the assay on ACHN renal, 88.4%. Moreover, the growth in the assay with CAKI-1 renal is 61.1%; in the assay with A498 renal it was 97%; in the assay with CCRF-CEM leukemia, 52.9%; with MOLT-4 leukemia, 35.5%.

`O=C(N/N=C\c1c(O)ccc2ccccc12)C1CC1`: the growth in the assay on SK-MEL-2 melanoma was 35.1%; in the assay with EKVX NSCLC it was 32.1%; with SN12C renal, 66.5%; with UO-31 renal, 8.64% (active); with TK-10 renal, 78.1%; with ACHN renal it was 23.6%. The growth was 2.09% (active) in the assay with CAKI-1 renal, 102% in the assay with A498 renal, 11.9% in the assay on CCRF-CEM leukemia and 9.27% (active) in the assay on MOLT-4 leukemia.

Take `C=C(C)[C@@H]1CC[C@]2(C(=O)N3CCN(C)CC3)CC[C@]3(C)[C@H](CC[C@@H]4[C@@]5(C)C/C(=C/c6ccc(C(F)(F)F)cc6)C(=O)C(C)(C)[C@@H]5CC[C@]43C)[C@@H]12`: the growth is 106% in the assay with SK-MEL-2 melanoma; 87.7% in the assay with EKVX NSCLC; 92.9% with SN12C renal; 73.5% in the assay on UO-31 renal; 105% with TK-10 renal; 96.4% in the assay with ACHN renal. For the same compound, the growth in the assay with CAKI-1 renal is 68.7%; with A498 renal, 97.4%; in the assay on CCRF-CEM leukemia, 88%; in the assay on MOLT-4 leukemia, 63.8%.

Consider `CN(CSc1ccc(Cl)cc1)c1ccc(CSc2ccc(Cl)cc2)cc1`, for which the growth in the assay with SK-MEL-2 melanoma is 78.1%; in the assay with EKVX NSCLC, 86.8%; with SN12C renal, 36.9%; in the assay on UO-31 renal, 26.6%; in the assay with TK-10 renal it was 87.1%; in the assay on ACHN renal it was 87.4%. For the same compound, the growth with CAKI-1 renal is 44.7%; with A498 renal, 71.8%; with CCRF-CEM leukemia, 6.37% (active); in the assay with MOLT-4 leukemia it was 8.87% (active).

Take `C[C@H]1[C@@H]2[C@H]3CC[C@@H]4[C@@]5(C)Cc6c([nH]c7ccccc67)C(C)(C)[C@@H]5CC[C@@]4(C)[C@]3(C)CC[C@]23CO[C@]1(C)[C@@H](C(=O)/C=C/c1ccccn1)C3`: the growth in the assay on SK-MEL-2 melanoma is 115%; in the assay on EKVX NSCLC, 102%; with SN12C renal it was 87.1%; with UO-31 renal it was 60.4%; in the assay with TK-10 renal, 123%; in the assay on ACHN renal, 92.4%. Besides, the growth in the assay with CAKI-1 renal is 63%; in the assay with A498 renal, 101%; in the assay on CCRF-CEM leukemia, 63%; with MOLT-4 leukemia it was 78.8%.

As for `CCC1C(=O)COC1=O` (stereo not given), the growth in the assay on SK-MEL-2 melanoma was 87%; with EKVX NSCLC, 95.5%; with SN12C renal, 104%; in the assay on UO-31 renal, 95.7%; in the assay with TK-10 renal, 90.5%; in the assay with ACHN renal, 103%. Also, the growth with CAKI-1 renal was 92.4%; with A498 renal, 91.4%; in the assay with CCRF-CEM leukemia it was 85.4%; in the assay with MOLT-4 leukemia, 92.9%.

As to `CC1(C)NC2=C(C(Nc3cccnc3)N1)C(c1ccc([N+](=O)[O-])cc1)C(C(=O)c1ccc(N=[N+]=[N-])cc1)O2` (stereo not given), the growth with SK-MEL-2 melanoma is 107%; in the assay on EKVX NSCLC it was 99.8%; in the assay with SN12C renal, 101%; with UO-31 renal it was 88.3%; in the assay on TK-10 renal, 97.1%; in the assay on ACHN renal, 102%. The growth in the assay on CAKI-1 renal was 102%; in the assay on A498 renal it was 108%; in the assay with CCRF-CEM leukemia, 98.8%; with MOLT-4 leukemia, 102%.

Consider `CC(C)/C=C/CC[C@](C)(O)[C@H]1CC[C@]2(C)[C@@H]1CC[C@@H]1[C@@]3(C)C/C(=C/c4cccc(C(F)(F)F)c4)C(=O)C(C)(C)[C@@H]3CC[C@]12C`, for which the growth with SK-MEL-2 melanoma is 126%; in the assay with EKVX NSCLC, 103%; in the assay with SN12C renal, 89.2%; in the assay on UO-31 renal, 79.6%; with TK-10 renal, 157%; with ACHN renal, 97%. The growth in the assay on CAKI-1 renal was 64.3%; with A498 renal it was 99%; in the assay on CCRF-CEM leukemia it was 86.9%; with MOLT-4 leukemia, 88.3%.

Values taken from PubChem BioAssay (NCI).
